Source: PubChem BioAssay
Measles CPE = compounds protecting cells from measles virus cytopathic effect, primary screen, measles RdRp inhibitor project, single point, MLSMR library, absorbance | Measles virus-infected cells, CPE protection | protection (pct of control), % at 4 µM | 140,000 compounds, 1.5% hits; in the data active = protection mostly above about 24%, no sharp cut-off; inactive = mostly below about 26%
CYP2C9 inhib = blockers of cytochrome P450 2C9 activity – biochemical, luminescence, ADME assay, primary screen; P11712; CYP2C9 Supersomes, luciferin-H conversion; inhibition, % at 5 µM; 96,000 compounds, 20% hits;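 active = blocking of liver enzyme CYP2C9 beyond about 50% at 5 µM, limit read from the data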
Target sequence (P11712 whole entry, looked up): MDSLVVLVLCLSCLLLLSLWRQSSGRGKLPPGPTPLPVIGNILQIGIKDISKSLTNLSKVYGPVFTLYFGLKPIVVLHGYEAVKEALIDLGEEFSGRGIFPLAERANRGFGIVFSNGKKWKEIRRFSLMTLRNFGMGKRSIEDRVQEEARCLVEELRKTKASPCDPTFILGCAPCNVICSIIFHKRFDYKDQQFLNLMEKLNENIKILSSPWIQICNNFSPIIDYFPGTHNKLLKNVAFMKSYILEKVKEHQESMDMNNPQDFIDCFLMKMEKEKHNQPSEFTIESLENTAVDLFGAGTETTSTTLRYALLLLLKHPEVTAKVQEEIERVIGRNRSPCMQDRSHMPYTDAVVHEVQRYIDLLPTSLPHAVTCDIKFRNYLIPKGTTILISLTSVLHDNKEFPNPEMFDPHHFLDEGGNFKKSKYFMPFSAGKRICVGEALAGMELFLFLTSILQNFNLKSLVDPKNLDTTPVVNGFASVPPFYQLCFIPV
CYP2C19 activ = human CYP2C19 activators, primary screen, biochemical, luminescence; recombinant CYP2C19, luciferin-H EGE luminescence; hits give high values; 0 = fully inhibited enzyme, 1 = untreated enzyme; activation factor at 5 µM; 96,000 tested, under 10 active; Cytochrome P450 2C19 (Homo sapiens), P33261;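 active = activation factor of at least 2 at 5 µM in the primary screen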;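 note: 0 = wells with 2.5 mM tranylcypromine and 1 = vehicle-only wells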
CYP2C9 activ = human CYP2C9 activators, primary screen, biochemical, luminescence | 96,000 compounds, 1.4% hits | activation factor at 5 µM | recombinant CYP2C9, luciferin-H conversion; hits give high values; factor 1 = untreated enzyme, 0 = blocked | AID 1024, 2008 | Cytochrome P450 2C9 (Homo sapiens), P11712;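 active = activation factor of 2 or more for CYP2C9 at a 5 µM dose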;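 note: 0 = sulfaphenazole-blocked wells and 1 = vehicle-only wells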
CYP2C19 inh = blockers of cytochrome P450 2C19 activity – biochemical, luminescence, ADME assay, primary screen; AID 778, 2007; CYP2C19 Supersomes, luciferin-H EGE luminescence, 30 min; P33261; inhibition, % at 5 µM; 96,000 compounds, 21% hits;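 active = CYP2C19 inhibition above a set limit at 5 µM in the primary screen, cut at about 50% in these data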;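 note: plate controls were negative control wells for no effect and 2.5 mM tranylcypromine positive control for full effect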
The depositor's hits bear a star; nt = no result given. In the library only some 22% were active in any assay of this set; here they are far more common.

SMILES	Measles CPE	CYP2C9 inhib	CYP2C19 activ	CYP2C9 activ	CYP2C19 inh
COc1cccc(C(=O)Nc2cc3c(cc2Cl)OCCCO3)c1	29.4	nt	nt	nt	nt
COc1cccc(NC(=O)CCSc2nnc3scc(-c4ccccc4)n23)c1	4.2	nt	nt	nt	nt
Cc1cnn(C(=S)NCC2CCCO2)c1 (configuration not stated)	10.9	0.4	0.4	1	55.7*
CCCOc1ccc(CC(=O)NCc2ccco2)cc1OC	4.8	43.2	0.4	0.6	62.8*
Cc1noc(C)c1CSc1cc(C)c2ccccc2n1	9.4	54.6*	0.1	0.5	85.6*
COC(=O)c1ccc(NC(=O)CSc2n[nH]c(-c3ccncc3)n2)cc1	5.6	94.6*	0.6	0.1	39.9
Cc1ccc(C(=O)N2CCN(c3ccc(NC(=O)c4cccnc4)cc3)CC2)cc1	7.3	74.3*	0.7	0.3	35.0
Cc1ccc2cc(C(c3nnnn3C3CCCC3)N(Cc3cccnc3)Cc3ccco3)c(=O)[nH]c2c1 (configuration not stated)	22.6	74.1*	0.1	0.3	92.0*
CCc1nnc(NC(=O)CSc2nnc(CNc3cccc(C)c3)n2-c2ccccc2)s1	5.7	76.7*	0.5	0.2	51.1*
CCOc1ccc(/C=N/OCC(=O)NC(c2ccccc2)c2ccccc2)cc1	4.0	nt	nt	nt	nt
Cc1c(C(=O)Nc2nnc(C(F)(F)F)s2)oc2ccccc12	7.1	62.9*	1	0.4	-4.2
C=CCNc1ncnc2c1[nH]c1ccc(Cl)cc12	12.5	63.7*	0.7	0.4	34.4
CC(Oc1ccc(Br)cc1)C(=O)Nn1c(=S)[nH]c2ncccc2c1=O (configuration not stated)	15.5	nt	nt	nt	nt
COc1ccc(-c2nc(SC(CC(=O)NCc3ccccc3)c3ccc(OC)c(OC)c3)n[nH]2)cc1 (configuration not stated)	4.5	nt	nt	nt	nt
Cc1ccc(COc2ccc(/C=N/O)cc2)cc1	4.4	nt	nt	nt	nt
CC1CCCC(C)N1NC(=S)Nc1ccc(OC(F)F)cc1 (configuration not stated)	6.7	nt	nt	nt	nt
Cc1cc(C)cc(NS(=O)(=O)c2ccc3[nH]cc(C(=O)NCc4ccco4)c(=O)c3c2)c1	13.9	64.8*	0.9	0.4	12.4
Cc1[nH]n(C(N)=S)c(=O)c1C(c1ccccc1)C(C#N)C#N (configuration not stated)	11.5	14.6	0.9	0.9	5.4
CC12CCC(C(=O)N3CCN(C(c4ccccc4)c4ccccc4)CC3)(OC1=O)C2(C)C (configuration not stated)	34.2*	85.5*	0.5	0.1	48.4
COCCNC(=O)c1onc(CSc2ccc(C(C)C)cc2)c1C(=O)O	4.8	66.4*	0.7	0.3	33.7
COc1cc(CCC(=O)OCC(=O)Nc2c(C)cc(C)cc2C)cc(OC)c1OC	3.7	nt	nt	nt	nt
Cc1nc(NCc2ccco2)c2c3c(sc2n1)CCC3	6.0	22.1	0.8	0.8	17.6
O=C(CSc1cccc2cccnc12)OCC(=O)c1ccccc1	-0.7	-156.6	0.7	2.6*	27.7
Cc1cccc(NC(=S)NNC(=O)c2csc(C)c2)c1	11.4	nt	nt	nt	nt
Cc1cc(C)n(CCCNC(=O)c2ccc(S(=O)(=O)NCc3ccco3)cc2)n1	8.7	50.2*	0.9	0.5	10.4
SMILES	Measles CPE	CYP2C9 inhib	CYP2C19 activ	CYP2C9 activ	CYP2C19 inh
CCCn1nnc(NCc2ccc(OCc3cccs3)c(OC)c2)n1	8.2	86.4*	0.5	0.1	48.0
COc1ccc(NC(=O)OC(C)C)cc1	12.6	-4.4	0.8	1	15.9
COC(=O)c1ccccc1NC(=O)N1CCN(C/C=C/c2ccccc2)CC1	15.7	47.1	0.8	0.5	23.5
CCCCn1ccc(=O)c2c(C(F)(F)F)nccc21	21.2	-6.1	1.1	1.1	-8.4
C=CCn1c(SCc2ccc(OC)cc2)nnc1-c1cccnc1	5.3	45.6	0.2	0.5	77.3*
O=C(O)c1ccccc1C(=O)N1CCN(c2ccccc2)CC1	45.2*	1.8	1.1	1	-5.6
O=C(COC(=O)c1ccc2c(c1)C(=O)N(CCc1ccccc1)C2=O)Nc1ccc(OC(F)F)cc1	13.0	nt	nt	nt	nt
Cc1onc(-c2ccccc2)c1C(=O)NCCc1c[nH]c2ccccc12	9.0	56.4*	0.4	0.4	58.6*
COc1cc2c(cc1OC)C(c1ccccc1O)N(C1CC(=O)N(c3ccccc3)C1=O)CC2 (configuration not stated)	7.2	16.8	1.1	0.8	-6.3
Cc1[nH]nc2c1C(c1ccccc1F)CC(=O)N2 (configuration not stated)	7.1	-7.6	1	1.1	-0.1
COc1ccc(-c2nn(C)c3sc(C(=O)N4CCOCC4)cc23)cc1OC	33.4	8.5	0.8	0.9	17.6
COc1cccc2c1OC1(C)CC2NC(=O)N1Cc1ccccc1 (configuration not stated)	4.2	-19.6	0.7	1.2	29.1
CCC(C)Oc1cccc(OCCCCN2C(=O)NC(C)(C)C2=O)c1 (configuration not stated)	25.3	59.2*	0.3	0.4	72.4*
Cc1ccc(SCc2nc(-c3ccncc3)no2)cc1	16.7	90.7*	0	0.1	98.7*
O=C(c1cccnc1)N1CCN(c2c(Cl)cccc2[N+](=O)[O-])CC1	5.2	29.3	0.2	0.7	82.0*
CC(C)C(=O)N1CCN(c2ccccc2NC(=O)c2cccc(Cl)c2)CC1	26.4	30.4	0.8	0.7	22.4
Cc1ccc(O)c(-c2cc(C(=O)NCc3ccncc3)[nH]n2)c1	19.6	96.2*	0.3	0	74.7*
CC(NC(=O)/C(=C/c1cccc([N+](=O)[O-])c1)NC(=O)c1ccco1)C(=O)O (configuration not stated)	16.6	nt	nt	nt	nt
COc1ccc(S(=O)(=O)Nc2ccc(C(F)(F)F)cc2)cc1OC	8.6	61.5*	0	0.4	98.7*
CC(=O)Nc1ccccc1-c1nc2ccccc2nc1OCC(=O)c1ccc(Br)cc1	4.8	58.2*	0.9	0.4	10.4
COCCOc1nc2c(c(=O)n(C)c(=O)n2C)n1Cc1cccc(OC)c1	2.2	36.3	0.9	0.6	12.0
Cc1ccc(-n2c(C)cc(C=C(C#N)C#N)c2C)cc1	nt	27.2	0.6	0.7	41.7
C=CCn1c(SCC(=O)NCc2ccco2)nc2sc3c(c2c1=O)CCCC3	9.8	19.5	1	0.8	1.1
CC1CCN(CCC(=O)Nc2ccc3c(c2)CCC3)CC1	7.9	nt	nt	nt	nt
CCOC(=O)C1=C(C)NC(C)=C(C(=O)OCC)C1C(=O)OCC(=O)c1ccc2c(c1)OCCO2	21.2	84.7*	0.3	0.2	68.4*
